# Laboratory results as given in PubChem BioAssay (NCATS).
# Results filed as inconclusive are left out. Activity calls are given as the source filed them. Calls come from the whole dose curve; as a rule, active = well fitted inhibition curve with a large enough effect; inconclusive = small, poorly fitted or top-dose-only effect; inactive = flat fitted curve, though single readings scatter.
# Test system: Zika virus NS2B-NS3 protease
# Assay: Primary screen GU AMC qHTS for Zika virus inhibitors (AID 1347154);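 note: 0% = no-inhibitor control and -100% = no-enzyme control; nearly all actives have a fitted effect of over 70% in size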
# Details: Zika NS2B-NS3 unlinked protease, AMC fluorogenic substrate; series mostly up to 54.1 µM; activity change, negative = inhibition: at the top concentration
# In short: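 Unlinked Zika NS2B hydrophilic domain/NS3 protease domain noncovalent complex (25 nM final) in 10 mM Tris-HCl pH 8.0, 0.01% Tween 20, with AMC peptide substrate. Fluorescence (ex 340, em 450 nm) change over 15 min, room temperature; percent inhibition fitted to 4-parameter Hill equation.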
SMILES,"activity change, negative = inhibition",Potency
CN(C)c1ccc(Nc2nc(N)n(C(=O)c3c(F)cccc3F)n2)cc1,3.01% (inactive),–
CCc1cc(Nc2nccc(-c3c(-c4ccc(OC)c(C(=O)Nc5c(F)cccc5F)c4)nc4ccccn34)n2)c(OC)cc1N1CCC(N2CCN(S(C)(=O)=O)CC2)CC1,7.81% (inactive),–
OCCn1cc(-c2cnc3nnn(Cc4ccc5ncccc5c4)c3n2)cn1,1950% (inactive),–
CCCS(=O)(=O)Nc1ccc(F)c(C(=O)c2c[nH]c3ncc(Cl)cc23)c1F,-7.04% (inactive),–
Cc1cc([C@@H](C)Nc2ccccc2C(=O)O)c2nc(N3CCOCC3)cc(=O)n2c1,-7.8% [at 104 µM] (inactive),–
Cn1c(=O)c(F)c(Nc2ccc(I)cc2F)c2c(=O)n(C[C@@H](O)CO)cnc21,-2% (inactive),–
CCN(CC)CCCC(C)Nc1nc(C)cc(Nc2ccc3nc(C)cc(N)c3c2)n1 (stereo not drawn),8.06% (inactive),–
CC(=O)NC(C)c1ccc(Oc2ccc(OC(C)C)cc2)cc1 (stereo not drawn),2.33% (inactive),–
c1ccc(-c2nn3c(c2-c2ccnc4cc(OCCN5CCOCC5)ccc24)CCC3)nc1,-1.78% (inactive),–
CCc1ccc(CCOc2ccc(CC3SC(=O)NC3=O)cc2)nc1 (stereo not drawn),–,inactive
COc1cc2c(cc1OC)CN(CCc1ccc(NC(=O)c3cccc4c(=O)c5cccc(OC)c5[nH]c34)cc1)CC2,-10.1% (inactive),–
CC(C)(N)C(=O)N[C@H](COCc1ccccc1)C(=O)N1CCC2(CC1)CN(S(C)(=O)=O)c1ccccc12,1.19% (inactive),–
COc1ccc2c3n(c(=NC(=O)c4cccnc4)nc2c1OC)CCN3,18.1% (inactive),–
CCOC(=O)C1=C[C@]2(CC)CCCN3CCc4c(n1c1ccccc41)[C@@H]32,–,inactive
O=C(Nc1cccnc1)N1CCC(Cc2cccc(Oc3ccc(C(F)(F)F)cn3)c2)CC1,-9.35% (inactive),–
COCCNCCCn1c(C(=O)CF)c(-c2ccc(C)cc2)c2c(N)ncnc21,-3.17% (inactive),–
COc1ccc([C@@H]2CC(=O)c3c(O)cc(O[C@@H]4O[C@H](CO[C@@H]5O[C@@H](C)[C@H](O)[C@@H](O)[C@@H]5O)[C@@H](O)[C@H](O)[C@@H]4O)cc3O2)cc1O,–,inactive

SMILES,"activity change, negative = inhibition",Potency
O=C(O)[C@@H](c1ccc(OCc2ccc3ccccc3n2)cc1)C1CCCC1,-6.08% (inactive),–
CCN(c1ccccc1)c1cc(NC)[n+](C)c(C)n1,-0.066% (inactive),–
N#Cc1ccc(C(c2ccc(C#N)cc2)n2cncn2)cc1,1.1% (inactive),–
Nc1cccc(S(=O)(=O)N2CCCN(S(=O)(=O)c3ccc4c(c3)OCCO4)CC2)c1,-13.6% (inactive),–
COc1cc(F)c(F)c(Nc2ccc(I)cc2F)c1NS(=O)(=O)C1(C[C@H](O)CO)CC1,-9.07% (inactive),–
COc1nc(-c2ccc3c(c2)OCO3)n(-c2ccc(NC(=O)CSc3ccccc3)cc2)n1,-10.5% (inactive),–
CCOc1cc(C=C2C(=O)N(c3ccccc3)N=C2C)cc(Cl)c1OCC(=O)OC,-12% (inactive),–
C[C@]12CC[C@H](O)CC1=CC[C@@H]1[C@H]2CC[C@]2(C)C(c3cccnc3)=CC[C@H]12,-5.06% [at 25.8 µM] (inactive),–
CNC(=O)c1ccc(C)c(-n2c(C)cc(OCc3ccc(F)cc3F)c(Br)c2=O)c1,5.94% (inactive),–
CCn1c(-c2nonc2N)nc2cnc(Oc3cccc(NC(=O)c4ccc(OCCN5CCOCC5)cc4)c3)cc21,20.2% (inactive),–
O=C(C=Cc1ccc(/C=C/C(=O)Nc2ccc(C3=NCCN3)cc2)cc1)Nc1ccc(C2=NCCN2)cc1,-7.34% (inactive),–
Clc1ccc(Nc2nnc(Cc3ccncc3)c3ccccc23)cc1,–,inactive
CS(=O)(=O)Oc1ccc2c(NC(N)=O)c(C(=O)c3ccc(Cl)cc3Cl)oc2c1,0.655% (inactive),–
Cc1cc(C=c2sc3nc4ccccc4n3c2=O)c(C)n1-c1ccccc1,7.96% (inactive),–
COc1ccc(CC2=NN3C([C@@H](CCc4ccccc4)[C@@H](C)O)=NC(C)C3C(=O)N2)cc1OC (stereo partly drawn),-11.5% (inactive),–
CS(=O)(=O)c1cccc(CNc2nc(Nc3ccc4c(c3)CCC(=O)N4)ncc2C(F)(F)F)c1,-5.06% (inactive),–
